LmPK inhibitor – qHTS Assay for Inhibitors of Leishmania Mexicana Pyruvate Kinase (LmPK); Q27686; purified LmPK, Kinase-Glo ATP luminescence, 1 h; Potency, µM (series often up to 57.5 µM), usual class: inhibitors; actives 0.37% (n = 290,000); AID 1721, 2009
Target sequence (Q27686 whole entry, looked up): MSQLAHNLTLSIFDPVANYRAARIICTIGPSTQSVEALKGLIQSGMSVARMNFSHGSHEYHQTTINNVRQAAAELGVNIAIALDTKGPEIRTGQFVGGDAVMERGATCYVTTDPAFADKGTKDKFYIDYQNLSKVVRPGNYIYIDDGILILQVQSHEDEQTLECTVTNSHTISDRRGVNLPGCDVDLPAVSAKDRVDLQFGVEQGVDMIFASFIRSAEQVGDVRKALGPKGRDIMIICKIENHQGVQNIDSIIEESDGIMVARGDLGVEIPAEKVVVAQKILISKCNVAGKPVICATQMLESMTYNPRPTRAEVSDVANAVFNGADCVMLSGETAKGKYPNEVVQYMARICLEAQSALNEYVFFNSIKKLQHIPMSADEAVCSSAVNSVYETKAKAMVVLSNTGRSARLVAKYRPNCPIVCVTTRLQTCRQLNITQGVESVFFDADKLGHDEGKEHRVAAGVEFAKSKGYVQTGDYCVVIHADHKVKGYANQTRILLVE
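0.1 nM LmPK, 0.5 mM PEP, 0.1 mM ADP; 50 mM imidazole pH 7.2, 7 mM MgCl2, 50 mM KCl; 1 h RT. Kinase-Glo luminescence readout, normalized to no-enzyme (full inhibition) and uninhibited wells.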
VACV Venus inh – qHTS for Stage-Specific Inhibitors of Vaccinia Orthopoxvirus: Venus Reporter Primary qHTS; Vaccinia virus Venus reporter expression, fluorescence; Potency, µM (highest dose often 36.5 µM), usual class: inhibitors; actives 0.46% (n = 330,000); AID 720580, 2013; calls by dose curve; tested in A549 cells; note: nearly all actives have a fitted effect of over 30% in size
HCMV inh – qHTS Assay for inhibitors of the human cytomegalovirus (HCMV). activity change, negative = inhibition, % at 57.5 µM. HFF cells, HCMV-luciferase reporter, 72 h; stronger effect = lower value. actives 4.5% (n = 410,000). AID 1259415, 2018; in the data active = activity change below about -60%; inconclusive = no clear call, values can overlap the other calls; inactive = above about -39%
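Luciferase read-out from HCMV-luciferase-infected HFFs (MOI 1 PFU/cell) 72 h post infection at 37C; compounds added after 16 h cell attachment; activity normalized between buffer-only basal and Salinomycin (10uM) inhibitor controls.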
Vaccinia mCherry – qHTS for Stage-Specific Inhibitors of Vaccinia Orthopoxvirus: mCherry Reporter Primary qHTS; Vaccinia virus mCherry reporter infection, fluorescence; Potency, µM (titrated, usually from 36.5 µM), actives largely listed as inhibitors; actives 0.63% (n = 310,000); calls by dose curve; tested in A549 cells; note: nearly all actives have a fitted effect of over 35% in size
TbPYK inhibitor – qHTS of Trypanosoma Brucei Inhibitors; actives 0.12% (n = 410,000); AID 624173, 2012; pyruvate kinase (Trypanosoma brucei), Q57TT1; Potency, µM (doses to about 76.8 µM), most hits filed as inhibitors; TbPYK enzyme, Kinase-Glo Plus ATP luminescence, 45 min; note: nearly all actives have a fitted effect of over 50% in size
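Glycolytic pyruvate kinase of T. brucei was incubated with substrate, test compound and 130 uM ADP for 45 minutes at room temperature. Luminescent Kinase-Glo Plus signal was measured after 10 minutes.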
Of the large screens only hits and unclear results are named; the others gave an inactive call; ! = not confirmed by another sample. A selection: hits, their analogues and other compounds. The true share with any hit is near 5%. Unless noted, calls come from the whole dose curve; as a rule, active = well fitted curve in the direction sought with a large enough effect; inconclusive = small, poorly fitted or top-dose-only effect, or another doubt; inactive = no such curve, though single readings can be large; an effect the other way counts as inactive or inconclusive.

Cc1ccc(S(=O)(=O)Cc2ccc(C(=O)N3CCCCC3C)cc2)cc1 (stereo unspecified)	none
Nc1ncnc2c1ccn2[C@@H]1O[C@H](CO)[C@@H](O)[C@H]1O	VACV Venus inh 1.8µM, HCMV inh -106, Vaccinia mCherry 1.4µM (no result: LmPK inhibitor)
CS(=O)(=O)N1CCc2cc(S(=O)(=O)Nc3ccc4c(c3)OCCO4)ccc21	HCMV inh -84
Oc1nc(Nc2cccc(Cl)c2)sc1/C=C1\C=Nc2ccccc21	VACV Venus inh inconclusive, Vaccinia mCherry inconclusive
COc1cccc(-n2ccnc2SCC(=O)Nc2cc(OC)ccc2OC)c1	none (no result: Vaccinia mCherry)
CC1=NN(c2ccccc2)C(=O)/C1=C/C=C/c1ccccc1	HCMV inh -69
COc1ccc(-c2nc(SCC(=O)NC(C)CCc3ccccc3)n[nH]2)cc1 (stereo unspecified)	VACV Venus inh inconclusive, HCMV inh -89 (no result: LmPK inhibitor)
COc1ccc(NC(=O)Nc2ccc3c(c2)C(=O)N([C@@H](C)CO)C[C@@H](C)[C@@H](CN(C)S(=O)(=O)c2cn(C)cn2)O3)cc1	none (no result: LmPK inhibitor)
COc1cc(OC)c(N(C)S(=O)(=O)c2cccc(C(=O)OCC(=O)NCc3ccco3)c2)cc1Cl	none
c1cncc(-c2nn3cnnc3s2)c1	none
CS(=O)(=O)N(Cc1ccccc1)c1ccc(C(=O)NCCSCc2ccco2)cc1	none (no result: VACV Venus inh, Vaccinia mCherry)
CCCCn1c(CCC)nc([N+](=O)[O-])c1Sc1ccc(Cl)cn1	HCMV inh -77 (no result: VACV Venus inh, Vaccinia mCherry)
COC(=O)CN=C1OC(=O)N2C(=O)C3=C4[C@@H](C[C@H]5C(=O)N(c6ccccc6)C(=O)[C@H]5[C@H]4[C@@]12Cc1ccccc1)[C@H]1C(=O)N(c2ccccc2)C(=O)[C@H]1[C@H]3C	none
CC(C)(C)c1ccc(-c2nc(-c3ccncc3)no2)cc1	HCMV inh -70
O=C1C=C(c2ccccc2)CC(/C=C/c2ccccc2)C1 (stereo unspecified)	none
Cc1cc(C)nc(NC(=O)c2ccccc2O)n1	none (no result: VACV Venus inh, Vaccinia mCherry)
COc1ccc(N(CC(=O)N2CCN(c3cc(C)ccc3C)CC2)S(=O)(=O)c2c(C)noc2C)cc1	none
C/C=C/C(=O)OCC(=O)Nc1cc([N+](=O)[O-])ccc1Cl	VACV Venus inh inconclusive, HCMV inh inconclusive, Vaccinia mCherry 11µM
CC(C)Cn1cc(NC(=O)NCc2ccc(Cl)cc2)c2ccccc2c1=O	HCMV inh -105.5 (no result: LmPK inhibitor)
COc1ccc(S(=O)(=O)N2CCC(C(=O)NCCC(=O)NCc3ccccn3)CC2)cc1	none (no result: LmPK inhibitor)
Cc1nc2ccccc2c(=O)n1/N=C/c1ccc(O)c(O)c1O	none
Cc1cc(NCCN2CCOCC2)c2ccc3ccccc3c2n1	HCMV inh -69 (no result: VACV Venus inh, Vaccinia mCherry)
CCOC(=O)C1=C(C)NC(C)=C(C(=O)OC)C1c1cccc(Cl)c1Cl (stereo unspecified)	HCMV inh -68
CCCn1c(SCC(=O)Nc2ccc(NC(=O)CC)cc2)nc2c1c(=O)n(C)c(=O)n2C	none
COc1cccc(-c2nc(-c3ccccn3)no2)c1	LmPK inhibitor 13µM, HCMV inh -61, TbPYK inhibitor inconclusive (no result: VACV Venus inh, Vaccinia mCherry)
C[C@H]1CCC/C=C/[C@@H]2C[C@H](O)C[C@H]2[C@H](O)/C=C/C(=O)O1	VACV Venus inh inconclusive, HCMV inh -98, Vaccinia mCherry inconclusive (no result: LmPK inhibitor)
Fc1ccc(-n2nnnc2-c2ccccc2Cl)cc1	HCMV inh -66.7
Cc1ccc(C2=NOC(=O)/C2=C\C=C\c2ccccc2)cc1	HCMV inh -109
COc1ccc(C(CCNC(C)c2ccccc2)c2ccc(F)cc2)cc1 (stereo unspecified)	VACV Venus inh inconclusive, HCMV inh inconclusive, Vaccinia mCherry 11µM
CCOc1ccc(N(CC(N)=O)S(=O)(=O)c2ccc(F)cc2)cc1	none (no result: Vaccinia mCherry)
COc1ccc(C(CCNCc2ccccc2)c2ccc(F)cc2)cc1 (stereo unspecified)	VACV Venus inh inconclusive, Vaccinia mCherry inconclusive
O=C(Nc1cccc(S(=O)(=O)N2CCOCC2)c1)C1CCCC1	none (no result: LmPK inhibitor, VACV Venus inh, Vaccinia mCherry)
CCNc1ccc(-c2nc(-c3ccccn3)no2)cc1[N+](=O)[O-]	HCMV inh -106 (no result: LmPK inhibitor)
CC(CCc1ccccc1)NC(=O)CSc1n[nH]c(-c2ccc(F)cc2)n1 (stereo unspecified)	HCMV inh -65 (no result: LmPK inhibitor)
Cc1cc(C(=O)OC(C(=O)Nc2cccc(C(F)(F)F)c2)c2ccccc2)c(C)o1 (stereo unspecified)	none
O=C(O)c1ccccc1-c1c2cc(Br)c(=O)cc-2oc2[c]([Hg])c(O)c(Br)cc12	TbPYK inhibitor inconclusive (no result: LmPK inhibitor, VACV Venus inh, HCMV inh)
COc1ccc(C(NC(=O)C(C)C)c2ccc3cccnc3c2O)cc1 (stereo unspecified)	VACV Venus inh inconclusive, HCMV inh -99, Vaccinia mCherry 4.5µM
CCOC(=O)CN1C(=O)S/C(=C/c2ccc(N3CCCCC3)o2)C1=O	none
CCCCCc1cc(=O)oc2c(C(CCN3CCCC3)c3ccc(N(C)C)cc3)c(OC)cc(OC)c12 (stereo unspecified)	VACV Venus inh inconclusive, Vaccinia mCherry inconclusive
Cc1[nH]c2ccc(OC(F)(F)F)cc2c1CCNCc1ccc(Cl)cc1	HCMV inh -99
CCN(CC)S(=O)(=O)c1ccc2oc(C(=O)Nc3ccc(Br)cc3F)c(C)c2c1	VACV Venus inh inconclusive, Vaccinia mCherry inconclusive (no result: LmPK inhibitor)
CCc1cccc2[nH]c3cc([N+](=O)[O-])ccc3c12	HCMV inh -61, Vaccinia mCherry inconclusive
COc1ccc(-n2c(=O)c3ccc(C(=O)NCc4ccc(C)cc4)cc3n(CC(=O)Nc3ccc(C)cc3)c2=O)cc1	VACV Venus inh inconclusive, HCMV inh -70.8 (no result: LmPK inhibitor)
CCN(CC)Cc1c[nH]c2ccccc12	none (no result: Vaccinia mCherry)
O=C(NCCNc1ccnc2cc(Cl)ccc12)c1ccccc1F	HCMV inh -62 (no result: VACV Venus inh, Vaccinia mCherry)
CCCn1nc([N+](=O)[O-])c(C(C#N)c2nc3ccccc3o2)c(Cl)c1=O (stereo unspecified)	none
CC1CCN(C(=O)COC(=O)Cn2cnc3ccccc32)CC1	HCMV inh -67 (no result: LmPK inhibitor)
CN(C)CCCNc1c2ccccc2nc2ccccc12	VACV Venus inh 8.9µM, HCMV inh -102, Vaccinia mCherry 7.1µM
Cc1ccc(Cn2c(CNC(=O)CCc3ccccc3)nc3cccnc32)cc1	none (no result: LmPK inhibitor)
Cc1cc(C)c(S(=O)(=O)N2CCN(C(=O)N3CCOCC3)CC2)c(C)c1	none (no result: VACV Venus inh, Vaccinia mCherry)
CCn1c(SCC(=O)NC2CCCC2)nnc1C(C)NC(=O)c1ccccc1F (stereo unspecified)	none
OC(c1ccc(Cl)cc1)c1ncc(-c2ccc(Oc3ccccc3)cc2)[nH]1 (stereo unspecified)	VACV Venus inh inconclusive, HCMV inh inconclusive, Vaccinia mCherry 10µM (no result: LmPK inhibitor)
CCC1=Nc2cc(C(=O)NCc3cccnc3)ccc2Sc2ccc(C)cc21	VACV Venus inh inconclusive, Vaccinia mCherry inconclusive
CC(C)(C)CNC(=O)C1(C)CCN1C(=O)Cc1ccc(C(C)(C)C)cc1 (stereo unspecified)	none (no result: LmPK inhibitor)
O=C1CCN(Cc2ccccc2)CCN1CCOc1ccccc1	HCMV inh -77.0
COc1ccc(C(CC(=O)N2CCCC2)c2c(OC)cc(OC)c3c(-c4ccccc4)cc(=O)oc23)cc1 (stereo unspecified)	VACV Venus inh inconclusive
COc1ccccc1Nc1nnc(SCC2CCCCO2)s1 (stereo unspecified)	LmPK inhibitor 14µM
Fc1ccccc1Nc1nc2ccccc2o1	LmPK inhibitor 16µM, Vaccinia mCherry inconclusive, TbPYK inhibitor inconclusive
CCCCC(=O)NC(c1ccc(OC)cc1)c1ccc2cccnc2c1O (stereo unspecified)	VACV Venus inh inconclusive, HCMV inh -98, Vaccinia mCherry 10µM (no result: LmPK inhibitor)

Screening data (PubChem BioAssay)
